Results on 13 molecules are retold here after PubChem BioAssay.

The source made the active and inactive calls.

Assay [1] is described as follows: optical density shifts of acrAB sulA E. coli – strain DRC41, OD650, 48 h, E. coli filamentation inducer project, primary screen (AID 1152).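 Also: E. coli MC1000 strain DRC41 lacking acrAB efflux pump and sulA.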 To be noted: higher = more signal, called active from +8 up or from −8 down.
A short description of assay [2]: probe aLefty1 binding on compound microarray – biochemical, small-molecule microarray, 635/667 nm fluorescence, primary screen (AID 1153).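 Also: score merges spot fluorescence with signal-to-noise ratio from the scanned slide images.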 To be noted: higher = more signal.
Assay [3] can be described thus: plasmodial surface anion channel blockers, osmotic lysis – cell-based, P. falciparum Indochina, OD700, 1 h, primary screen (AID 1154). To be noted: P. falciparum Indochina infected RBC osmotic lysis, higher = more signal, called active from +8 up or from −8 down.
Assay [4] is described as follows: plasmodial surface anion channel blockers, osmotic lysis – cell-based, P. falciparum Indochina, OD700, 2 h, primary screen (AID 1155).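 Also: lysis reports solute entry through the parasite surface anion channel PSAC.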 To be noted: P. falciparum Indochina infected erythrocytes, higher = more signal, called active from +8 up or from −8 down.
A short description of assay [5]: changes in parasitized red cell lysis, either direction – P. falciparum Indochina, OD700, 3 h, PSAC antagonist project, primary screen (AID 1156). To be noted: P. falciparum-infected erythrocytes, osmotic lysis, higher = more signal, called active from +8 up or from −8 down.
The nature of assay [6]: plasmodial surface anion channel blockers, osmotic lysis – cell-based, P. falciparum Indochina, OD700, 18 h, primary screen (AID 1157). To be noted: P. falciparum Indochina infected erythrocytes, osmotic lysis OD700, 18 h; higher = more signal, called active from +8 up or from −8 down.
Assay [7] is described as follows: S6 kinase pathway phospho-S6 level changes – cell-based, A549, cytoblot, luminescence, serum-stimulated, primary screen (AID 1158).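 Also: serum-stimulated A549 lung adenocarcinoma cells; signal is phosphorylated S6 detected by cytoblot immunostaining with HRP secondary.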 To be noted: 5 h, higher = more signal.
The target in assay [8] is NADPH oxidase 2 (Homo sapiens) (UniProt P04839). Nature of the assay: compounds shifting NOX2 Amplex Red fluorescence – cell-based, HEK293-NOX2, PMA-stimulated, NOX inhibitor project, primary screen (AID 1159). Also: test concentration not given here. To be noted: 45 min, higher = more signal, called active from +8 up or from −8 down.
Sequence of NADPH oxidase 2 (Homo sapiens) (P04839 whole entry, looked up): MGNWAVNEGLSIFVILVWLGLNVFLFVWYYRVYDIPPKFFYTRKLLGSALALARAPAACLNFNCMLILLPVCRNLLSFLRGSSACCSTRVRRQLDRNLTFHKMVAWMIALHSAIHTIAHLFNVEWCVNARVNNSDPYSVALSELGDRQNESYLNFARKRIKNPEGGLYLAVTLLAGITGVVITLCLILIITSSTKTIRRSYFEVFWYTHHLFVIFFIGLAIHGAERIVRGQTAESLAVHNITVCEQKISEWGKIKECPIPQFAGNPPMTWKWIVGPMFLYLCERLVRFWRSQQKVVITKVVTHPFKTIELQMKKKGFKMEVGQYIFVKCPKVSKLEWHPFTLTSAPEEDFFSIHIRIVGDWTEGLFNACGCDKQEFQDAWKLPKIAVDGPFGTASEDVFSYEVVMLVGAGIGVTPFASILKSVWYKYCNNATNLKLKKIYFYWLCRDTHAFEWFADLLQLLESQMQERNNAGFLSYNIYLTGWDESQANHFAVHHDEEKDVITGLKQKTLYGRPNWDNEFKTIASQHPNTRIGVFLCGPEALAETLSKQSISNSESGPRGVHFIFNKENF
For assay [9], the target named is NADPH oxidase 4 (Homo sapiens) (UniProt Q9NPH5). Nature of the assay: compounds shifting NOX4 Amplex Red fluorescence – cell-based, HEK293-NOX4, tetracycline-induced, NOX inhibitor project, primary screen (AID 1160). To be noted: HEK293-NOX4, Amplex Red H2O2 fluorescence, 45 min; higher = more signal, called active from +8 up or from −8 down.
Sequence of NADPH oxidase 4 (Homo sapiens) (Q9NPH5 whole entry, looked up): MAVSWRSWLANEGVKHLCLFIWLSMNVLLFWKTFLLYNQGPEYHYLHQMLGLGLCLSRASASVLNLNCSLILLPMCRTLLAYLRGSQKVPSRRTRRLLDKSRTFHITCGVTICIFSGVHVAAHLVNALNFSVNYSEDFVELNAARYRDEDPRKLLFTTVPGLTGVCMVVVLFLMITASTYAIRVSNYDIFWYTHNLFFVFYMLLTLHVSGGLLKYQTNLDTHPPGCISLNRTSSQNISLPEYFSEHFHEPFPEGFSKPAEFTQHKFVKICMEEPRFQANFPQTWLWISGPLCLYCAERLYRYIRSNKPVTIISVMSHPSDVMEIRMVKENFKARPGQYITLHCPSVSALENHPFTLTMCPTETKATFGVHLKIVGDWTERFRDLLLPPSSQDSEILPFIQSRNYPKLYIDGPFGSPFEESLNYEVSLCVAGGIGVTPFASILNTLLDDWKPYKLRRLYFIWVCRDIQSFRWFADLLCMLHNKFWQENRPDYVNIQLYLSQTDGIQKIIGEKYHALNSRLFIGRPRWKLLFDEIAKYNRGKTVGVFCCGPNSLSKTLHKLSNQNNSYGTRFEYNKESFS
Assay [10] addresses NADPH oxidase 5 (Homo sapiens) (UniProt Q96PH1). Nature of the assay: compounds shifting NOX5 Amplex Red fluorescence – cell-based, HEK293-NOX5, NOX inhibitor project, primary screen (AID 1161). To be noted: HEK293-NOX5, ionomycin, 45 min, higher = more signal.

Sequence of NADPH oxidase 5 (Homo sapiens) (Q96PH1 whole entry, looked up): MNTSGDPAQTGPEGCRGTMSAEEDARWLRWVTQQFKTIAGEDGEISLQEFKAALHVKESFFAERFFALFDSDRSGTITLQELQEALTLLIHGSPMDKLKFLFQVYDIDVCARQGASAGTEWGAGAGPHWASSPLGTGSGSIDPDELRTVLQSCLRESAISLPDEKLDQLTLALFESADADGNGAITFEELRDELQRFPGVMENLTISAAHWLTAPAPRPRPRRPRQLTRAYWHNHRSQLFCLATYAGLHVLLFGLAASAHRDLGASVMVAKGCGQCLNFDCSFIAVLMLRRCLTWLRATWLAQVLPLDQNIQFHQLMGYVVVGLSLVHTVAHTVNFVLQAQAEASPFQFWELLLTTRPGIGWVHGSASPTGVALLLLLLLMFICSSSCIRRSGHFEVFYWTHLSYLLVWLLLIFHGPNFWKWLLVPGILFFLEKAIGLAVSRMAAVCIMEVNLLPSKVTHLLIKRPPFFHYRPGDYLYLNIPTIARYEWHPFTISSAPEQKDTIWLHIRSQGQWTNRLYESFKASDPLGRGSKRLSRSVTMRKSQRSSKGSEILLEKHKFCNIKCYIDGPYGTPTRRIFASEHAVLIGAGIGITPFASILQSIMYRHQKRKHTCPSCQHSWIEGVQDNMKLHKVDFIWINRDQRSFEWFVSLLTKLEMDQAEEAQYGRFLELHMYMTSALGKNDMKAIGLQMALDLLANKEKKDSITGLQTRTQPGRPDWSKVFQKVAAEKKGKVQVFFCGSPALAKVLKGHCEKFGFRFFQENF

As to `COc1ccc(C(O)C2C=CC3C(=O)N(C)C(=O)C3N2Nc2ccccc2)cc1OCc1ccccc1` (stereo not given), the z-score in [1] was -1.69 (inactive); in [3] it was 1.68 (inactive); in [4], 1.36 (inactive); in [5], 0.272 (inactive); in assay [6], 1.1 (inactive); in assay [7] it was -1.17. The values for the z-score in assay [8], in assay [9] and in [10] were -1.25 (inactive), -4.36 (inactive) and -2.57, respectively. Further, in assay [2], the composite z-score turned out to be 0.0451.

Consider `Cc1cc(C)c(C(O)C2C=CC3C(=O)N(C)C(=O)C3N2Nc2ccccc2)c(C)c1` (stereo not given), for which the z-score is -1.52 (inactive) in [1]; 0.277 (inactive) in assay [3]; 0.519 (inactive) in assay [4]; -0.168 (inactive) in [5]; 1.03 (inactive) in assay [6]; -0.858 in assay [7]. Besides, the z-score in [8] was -0.802 (inactive); in assay [9], -3.6 (inactive); in assay [10], -1.96. This molecule returned a composite z-score in assay [2] of 1.5.

In the case of `Cc1ccc(S[C@]2(C(=O)NCCN3CCOCC3)CC(=O)N(Cc3cc(C(F)(F)F)cc(C(F)(F)F)c3)[C@@H]2c2ccc(CO)cc2I)cc1`, the z-score in assay [1] is 0.288 (inactive); in [3], 2.66 (inactive); in [4], -0.599 (inactive); in assay [5], -1.61 (inactive); in assay [6] it was -1.68 (inactive); in assay [7], 0.704. Moreover, the z-score in assay [8] is 2.05 (inactive); in assay [9], -0.995 (inactive); in assay [10], 3.01. Also, the composite z-score in assay [2] was determined as 0.0742.

Take `CCCC[C@@H]1C[C@H]1[C@@H](NC(=O)c1ccc(-c2ccccc2)cc1)c1ccc(-c2ccccc2)cc1`: the z-score was -2.4 (inactive) in assay [1]; 2.15 (inactive) in assay [3]; 0.275 (inactive) in assay [4]; 1.68 (inactive) in [5]; 0.446 (inactive) in assay [6]; -0.456 in assay [7]. For the same molecule, the z-score was -1.32 (inactive) in [8], -2 (inactive) in assay [9] and -0.619 in assay [10]. In assay [2], this molecule yielded a composite z-score of 0.0341.

As to `C=CCOC(=O)[C@@H]1[C@H]2C(=O)O[C@H](c3ccccc3)[C@H](c3ccccc3)N2[C@H](c2ccc(OCCOC(=O)[C@@H]3C[C@@H]4C(=O)NCC(=O)N4[C@@H]3c3cccc(OCCO)c3)cc2)[C@@]12C(=O)Nc1ccc(I)cc12`, the z-score in assay [1] is -0.407 (inactive); in assay [3], 2.11 (inactive); in assay [4], 0.636 (inactive); in assay [5], 1.64 (inactive); in assay [6], 0.572 (inactive); in assay [7], -0.5. In addition, the z-score in assay [8] was 1.72 (inactive); in assay [9], 1.19 (inactive); in [10], 1.37. In addition, the composite z-score in assay [2] is 0.42.

As for `Cc1c(NC(=O)CC#N)c(=O)n(-c2ccccc2)n1C`, the z-score was 1.47 (inactive) in assay [1]; -0.794 (inactive) in assay [3]; -1.31 (inactive) in assay [4]; -0.202 (inactive) in assay [5]; -1.31 (inactive) in [6]; 2.17 in [7]. For the same molecule, the results for the z-score in [8], in assay [9] and in [10] were -0.463 (inactive), -0.0592 (inactive) and 0.66, respectively. Moreover, the composite z-score in assay [2] was -0.193.

Regarding `O=c1cccc(CCc2ccccc2)o1`, the z-score in assay [1] was -1.21 (inactive); in [3], 1.83 (inactive); in assay [4], 0.584 (inactive); in [5], -0.13 (inactive); in [6], 0.339 (inactive); in assay [7] it was -0.467. Besides, the figures for the z-score in assay [8], in [9] and in [10] were 0.378 (inactive), 0.12 (inactive) and -0.339, respectively. In addition, the composite z-score in assay [2] was -0.15.

Turning to `[N-]=[N+]=NCc1ccccc1C[C@]1(C(=O)O)N=C(c2ccc(OCCCO)cc2)O[C@H]1c1ccccc1`, the z-score in assay [1] was -0.0931 (inactive); in assay [3] it was 9.62 (active); in assay [4], 0.754 (inactive); in assay [5], -0.468 (inactive); in assay [6], -0.0988 (inactive); in [7], -0.381. For the same molecule, the z-score in assay [8] is 0.453 (inactive); in assay [9], 1.4 (inactive); in [10], 1.68. The composite z-score in [2] is 0.0299.

`CC(=O)Nc1cc(Br)ccc1C(=O)O`: the z-score in assay [1] is -0.657 (inactive); in assay [3] it was 0.552 (inactive); in assay [4] it was 0.501 (inactive); in [5], -0.904 (inactive); in assay [6] it was 0.305 (inactive); in assay [7] it was -0.107. Moreover, the z-score was 0.385 (inactive) in [8], -0.128 (inactive) in assay [9] and -0.269 in assay [10]. Moreover, the composite z-score in assay [2] came out at 0.0494.

Consider `C=CCC(OC(C)=O)[C@@H]1[C@@H](N(Cc2ccc(-c3ccccc3)cc2)C(=O)Cc2ccc(F)cc2)c2cc(OCCCO)ccc2N1C(=O)c1ccc2ccccc2n1` (stereo not given in full), for which the z-score is 1.51 (inactive) in [1]; 0.879 (inactive) in assay [3]; 1.19 (inactive) in assay [4]; -0.385 (inactive) in assay [5]; 0.505 (inactive) in [6]; 0.374 in assay [7]. The z-score was -0.632 (inactive) in assay [8], 0.631 (inactive) in [9] and 1.95 in assay [10]. Moreover, in assay [2], the composite z-score is 0.22.

On to `[N-]=[N+]=NCc1ccccc1C[C@@]1(C(=O)NCC(O)CO)N=C(c2ccc(OCCCO)cc2)O[C@@H]1c1ccccc1CN=[N+]=[N-]` (stereo not given in full), for which the z-score in assay [1] is 0.19 (inactive); in assay [3] it was 27.4 (active); in assay [4], 14.6 (active); in [5] it was 0.029 (inactive); in [6] it was 2.24 (inactive); in assay [7] it was -0.324. Further, the z-score was 0.266 (inactive) in assay [8], 1.54 (inactive) in [9] and 2.31 in [10]. The molecule also registered a composite z-score in [2] of 0.455.

For the molecule `O=C1C2C=CC(C(O)c3cccs3)N(Nc3ccccc3F)C2C(=O)N1c1ccccc1` (stereo not given), the z-score is 0.386 (inactive) in assay [1]; 1.35 (inactive) in assay [3]; -0.506 (inactive) in [4]; -1.27 (inactive) in assay [5]; -1.23 (inactive) in assay [6]; 0.224 in assay [7]. Moreover, the z-score is -0.932 (inactive) in assay [8], -3.7 (inactive) in [9] and -1.78 in assay [10]. The composite z-score in assay [2] is 0.248.

For the molecule `CN(C)CCCCCCNC(=O)[C@H]1C[C@H]2C(=O)N[C@@H](CCCCN)C(=O)N2[C@H]1c1ccc(O)cc1`, the z-score was -0.261 (inactive) in assay [1]; -0.294 (inactive) in [3]; 0.155 (inactive) in assay [4]; -0.844 (inactive) in assay [5]; 0.303 (inactive) in assay [6]; 0.169 in assay [7]. In addition, the z-score in assay [8] was 0.418 (inactive); in [9], -0.145 (inactive); in [10] it was 0.887. The molecule also came in with a composite z-score in assay [2] of 2.82.
